This passage reports composite z-score and z-score results from PubChem BioAssay.

The nature of assay [1]: small molecules captured by biotinylated probe aFSTL3 – biochemical, small-molecule microarray, fluorescence 635/667, stem cell growth factor project, primary screen (AID 1064).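 Note: measures binding of the biotinylated anti-FSTL3 antibody to printed compounds.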 As to conditions: higher = more signal.
Assay [2] in a line: binders from COS7 lysate, DM2A8 probe, primary screen, torsin A project, cell lysate, small-molecule microarray, fluorescence 635/667 (AID 1065). The note with it: higher = more signal, COS7 lysate expressing mutant human TOR1A.
The nature of assay [3]: small molecules captured by biotinylated probe aFGF2 – biochemical, small-molecule microarray, fluorescence 635/667, stem cell growth factor project, primary screen (AID 1067).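 Note: measures binding of biotinylated aFGF2 protein to printed compounds on slides; z-score merges feature fluorescence and signal-to-noise across triplicate slides.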 The note with it: higher = more signal.
Assay [4] can be described thus: small molecules captured by biotinylated probe aFGF10 – biochemical, small-molecule microarray, fluorescence 635/667, stem cell growth factor project, primary screen (AID 1071).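 Note: score merges 667 nm spot intensity and signal to noise from triplicate slides.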 The note with it: higher = more signal.
Assay [5] addresses Neurogenic locus notch homolog protein 2 (Homo sapiens) (UniProt Q04721). Put plainly: small molecules binding Notch2 protein – biochemical, small-molecule microarray, 635 nm fluorescence, stem cell growth factors, primary screen (AID 1073). As to conditions: higher = more signal.
The target of assay [6] is Pro-neuregulin-1, membrane-bound isoform (Homo sapiens) (UniProt Q02297). In words: small molecules binding neuregulin-1 protein – biochemical, small-molecule microarray, fluorescence 635/667, psychiatric disease protein project, primary screen (AID 1075).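 Note: score combines 667 nm spot fluorescence with signal to noise.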 The note with it: NRG1 binding, 635 nm fluorescence, higher = more signal.
Assay [7] relates to Neuregulin-1 EGF-like domain. Put plainly: small molecules binding NRG1 EGF domain – biochemical, small-molecule microarray, 635 nm fluorescence, primary screen (AID 1081).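 Note: binding of the protein to compounds printed on small-molecule microarray slides.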 The note with it: higher = more signal.
Assay [8] in a line: FRG1 expression reporter modulators in myotubes – cell-based, C2C12 myotubes, firefly/Renilla luciferase, luminescence, FRG1 inhibition for FSHD, primary screen (AID 1084). As to conditions: FRG1 promoter luciferase, higher = more signal, called active from +8 up or from −8 down.
Assay [9] in a line: small molecules captured by biotinylated probe aFST – biochemical, small-molecule microarray, fluorescence 635/667, stem cell growth factor project, primary screen (AID 1086).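 Note: score merges 667 nm fluorescence with signal-to-noise of each printed compound spot.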 As to conditions: higher = more signal.
Assay [10] in a line: binders of probe aHhip on microarray, primary screen, stem cell growth factor project, biochemical, small-molecule microarray, fluorescence 635/667 (AID 1087).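 Note: score merges spot fluorescence at 667nm with spot signal to noise ratio.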 As to conditions: higher = more signal.
Assay [11] relates to PRMT1 (protein arginine N-methyltransferase 1). Put plainly: small molecules binding arginine methyltransferase PRMT1 – biochemical, small-molecule microarray, 635 nm fluorescence, primary screen (AID 1088).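 Note: binding of Prmt1 protein to compounds spotted on small-molecule microarray slides.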 As to conditions: higher = more signal.
Assay [12] can be described thus: growth effects on S. cerevisiae YJM789 – YJM789 clinical isolate, OD600, 24 h, basal, primary screen (AID 1089).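 Note: growth of clinical yeast isolate S. cerevisiae YJM 789 seeded 1000 cells per well; test concentration not given here.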 The note with it: higher = more signal, called active from +8 up or from −8 down.
A short description of assay [13]: S. pombe growth modifiers, basal conditions – strain 972, OD600, 24 h, no modulator, primary screen (AID 1090).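 Note: basal condition with compound alone and no growth modifier present; test concentration not given here.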 The note with it: S. pombe 972 growth, higher = more signal, called active from +8 up or from −8 down.
Assay [14] can be described thus: budding yeast growth modifiers under rapamycin – strain BY4716, OD600, 96 h, primary screen (AID 1091). Note: test concentration not given here. The note with it: S. cerevisiae BY4716 + rapamycin, higher = more signal, called active from +8 up or from −8 down.
For assay [15], the target named is Torsin-1A-interacting protein 2 (Homo sapiens) (UniProt Q8NFQ8). Put plainly: small molecules binding lysate-expressed LULL1 – cell lysate, human LULL1 lysate, 635/667 nm fluorescence, primary screen (AID 1092).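 Note: probe is lysate of COS7 cells overexpressing human LULL1; score merges per-feature 667 nm fluorescence with signal-to-noise.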 As to conditions: small-molecule microarray, hLULL1 lysate binding, 635 nm fluorescence; higher = more signal.
Assay [16] is described as follows: optical density change of DRC41 E. coli – strain DRC41, OD650, 24 h, E. coli filamentation project, primary screen (AID 1093).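 Note: MC1000 strain lacking acrAB efflux and sulA so SOS filamentation is blocked; test concentration not given here.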 The note with it: E. coli DRC41 growth, higher = more signal, called active from +8 up or from −8 down.
A short description of assay [17]: probe aLefty2 binding to arrayed compounds – biochemical, biotinylated probe, 635/667 nm fluorescence, primary screen (AID 1094).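 Note: score merges spot fluorescence near 667 nm with spot signal-to-noise ratio.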 The note with it: small-molecule microarray, higher = more signal.
Assay [18] has as its system Noggin (protein binding on small-molecule microarray). In words: small molecules binding Noggin protein – biochemical, 635/667 nm fluorescence, primary screen (AID 1095).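 Note: score merges 667 nm feature fluorescence with signal to noise over triplicate slides.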 The note with it: 635 nm fluorescence, higher = more signal.
Assay [19] addresses Neurogenic locus notch homolog protein 3 (Homo sapiens) (UniProt Q9UM47). In words: small molecules binding NOTCH3 protein – biochemical, 635/667 nm fluorescence, primary screen (AID 1096). As to conditions: small-molecule microarray, 635 nm fluorescence, higher = more signal.
Assay [20] is described as follows: probe aEGFR binding to arrayed compounds – biochemical, biotinylated probe, 635/667 nm fluorescence, primary screen (AID 1097).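 Note: probe is a biotinylated anti-EGFR antibody binding compounds printed on slides; score combines fluorescence near 667 nm and signal to noise of each spot.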 As to conditions: small-molecule microarray, higher = more signal.

Active and inactive are the calls of the source.

Neurogenic locus notch homolog protein 2 (Homo sapiens), sequence (Q04721 whole entry, looked up, canonical isoform): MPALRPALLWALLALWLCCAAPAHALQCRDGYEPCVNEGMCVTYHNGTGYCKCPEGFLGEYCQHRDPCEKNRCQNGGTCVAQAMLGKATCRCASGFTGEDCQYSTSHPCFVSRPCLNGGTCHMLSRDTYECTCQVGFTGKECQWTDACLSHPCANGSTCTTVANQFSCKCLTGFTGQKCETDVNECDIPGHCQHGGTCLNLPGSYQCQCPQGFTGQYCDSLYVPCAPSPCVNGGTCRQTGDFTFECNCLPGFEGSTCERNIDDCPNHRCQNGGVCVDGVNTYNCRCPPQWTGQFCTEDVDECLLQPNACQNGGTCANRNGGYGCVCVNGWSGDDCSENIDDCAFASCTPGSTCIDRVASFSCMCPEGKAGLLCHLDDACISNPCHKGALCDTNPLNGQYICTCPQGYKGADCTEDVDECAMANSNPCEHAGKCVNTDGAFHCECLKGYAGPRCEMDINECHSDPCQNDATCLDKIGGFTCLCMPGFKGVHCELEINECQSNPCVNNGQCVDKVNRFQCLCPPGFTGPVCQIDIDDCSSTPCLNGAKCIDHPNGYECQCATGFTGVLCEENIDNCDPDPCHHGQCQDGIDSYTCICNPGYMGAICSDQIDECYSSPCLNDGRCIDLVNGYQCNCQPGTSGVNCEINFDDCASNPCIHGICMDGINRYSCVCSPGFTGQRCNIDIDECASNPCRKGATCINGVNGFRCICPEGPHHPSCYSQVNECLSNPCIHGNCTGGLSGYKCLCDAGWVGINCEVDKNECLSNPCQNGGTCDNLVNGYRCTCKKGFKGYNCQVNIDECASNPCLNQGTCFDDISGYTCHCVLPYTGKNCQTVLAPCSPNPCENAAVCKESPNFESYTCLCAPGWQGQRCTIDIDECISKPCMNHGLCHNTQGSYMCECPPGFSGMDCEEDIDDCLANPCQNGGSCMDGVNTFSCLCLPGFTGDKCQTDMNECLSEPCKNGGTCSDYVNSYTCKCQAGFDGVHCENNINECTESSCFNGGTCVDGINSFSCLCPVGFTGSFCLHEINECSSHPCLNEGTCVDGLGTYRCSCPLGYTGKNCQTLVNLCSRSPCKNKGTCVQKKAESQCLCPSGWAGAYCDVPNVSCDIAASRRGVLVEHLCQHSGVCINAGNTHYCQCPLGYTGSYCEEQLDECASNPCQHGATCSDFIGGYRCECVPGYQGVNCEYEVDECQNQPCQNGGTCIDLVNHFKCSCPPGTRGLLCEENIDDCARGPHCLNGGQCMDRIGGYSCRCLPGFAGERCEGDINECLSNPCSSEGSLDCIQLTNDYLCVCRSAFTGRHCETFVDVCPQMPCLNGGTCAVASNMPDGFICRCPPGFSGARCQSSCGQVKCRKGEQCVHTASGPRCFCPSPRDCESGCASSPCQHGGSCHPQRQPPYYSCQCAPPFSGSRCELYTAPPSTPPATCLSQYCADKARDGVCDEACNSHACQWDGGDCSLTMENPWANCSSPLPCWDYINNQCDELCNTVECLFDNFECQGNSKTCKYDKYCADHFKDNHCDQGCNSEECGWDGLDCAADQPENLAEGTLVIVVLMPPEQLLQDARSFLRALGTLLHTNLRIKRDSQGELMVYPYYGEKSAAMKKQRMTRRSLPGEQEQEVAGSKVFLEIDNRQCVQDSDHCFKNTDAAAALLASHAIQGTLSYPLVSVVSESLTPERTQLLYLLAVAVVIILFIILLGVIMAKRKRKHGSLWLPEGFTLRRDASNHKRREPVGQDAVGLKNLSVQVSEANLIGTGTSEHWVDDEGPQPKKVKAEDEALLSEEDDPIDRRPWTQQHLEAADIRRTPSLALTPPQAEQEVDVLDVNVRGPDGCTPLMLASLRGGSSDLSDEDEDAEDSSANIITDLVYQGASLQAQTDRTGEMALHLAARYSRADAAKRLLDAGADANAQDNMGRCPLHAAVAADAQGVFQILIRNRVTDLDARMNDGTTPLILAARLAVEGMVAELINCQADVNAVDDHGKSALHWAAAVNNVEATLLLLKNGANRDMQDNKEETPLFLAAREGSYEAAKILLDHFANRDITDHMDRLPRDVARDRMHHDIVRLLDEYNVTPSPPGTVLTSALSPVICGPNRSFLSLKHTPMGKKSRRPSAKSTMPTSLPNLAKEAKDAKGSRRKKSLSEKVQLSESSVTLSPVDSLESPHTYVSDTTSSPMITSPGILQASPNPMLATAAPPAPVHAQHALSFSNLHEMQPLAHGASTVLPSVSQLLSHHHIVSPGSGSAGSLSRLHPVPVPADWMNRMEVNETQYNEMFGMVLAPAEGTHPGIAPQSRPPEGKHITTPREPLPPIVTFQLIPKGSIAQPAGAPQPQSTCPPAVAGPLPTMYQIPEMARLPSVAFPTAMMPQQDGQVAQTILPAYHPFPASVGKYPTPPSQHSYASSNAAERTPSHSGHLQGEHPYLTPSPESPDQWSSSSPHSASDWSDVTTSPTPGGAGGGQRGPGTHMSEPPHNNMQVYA
Torsin-1A-interacting protein 2 (Homo sapiens), sequence (Q8NFQ8 whole entry, looked up): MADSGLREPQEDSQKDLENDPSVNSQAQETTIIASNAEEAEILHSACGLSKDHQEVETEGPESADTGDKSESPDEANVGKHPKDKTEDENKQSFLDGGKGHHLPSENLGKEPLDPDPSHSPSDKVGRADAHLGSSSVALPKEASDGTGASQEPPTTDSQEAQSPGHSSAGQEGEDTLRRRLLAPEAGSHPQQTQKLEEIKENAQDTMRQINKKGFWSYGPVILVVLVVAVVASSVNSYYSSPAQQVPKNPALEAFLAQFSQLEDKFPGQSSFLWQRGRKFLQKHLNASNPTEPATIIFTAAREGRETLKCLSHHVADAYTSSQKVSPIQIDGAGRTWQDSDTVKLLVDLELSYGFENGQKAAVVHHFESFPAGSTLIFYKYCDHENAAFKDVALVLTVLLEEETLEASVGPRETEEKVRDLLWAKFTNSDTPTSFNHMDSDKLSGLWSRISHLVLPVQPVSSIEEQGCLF
Pro-neuregulin-1, membrane-bound isoform (Homo sapiens), sequence (Q02297 whole entry, looked up, the tested form may be a part, canonical isoform): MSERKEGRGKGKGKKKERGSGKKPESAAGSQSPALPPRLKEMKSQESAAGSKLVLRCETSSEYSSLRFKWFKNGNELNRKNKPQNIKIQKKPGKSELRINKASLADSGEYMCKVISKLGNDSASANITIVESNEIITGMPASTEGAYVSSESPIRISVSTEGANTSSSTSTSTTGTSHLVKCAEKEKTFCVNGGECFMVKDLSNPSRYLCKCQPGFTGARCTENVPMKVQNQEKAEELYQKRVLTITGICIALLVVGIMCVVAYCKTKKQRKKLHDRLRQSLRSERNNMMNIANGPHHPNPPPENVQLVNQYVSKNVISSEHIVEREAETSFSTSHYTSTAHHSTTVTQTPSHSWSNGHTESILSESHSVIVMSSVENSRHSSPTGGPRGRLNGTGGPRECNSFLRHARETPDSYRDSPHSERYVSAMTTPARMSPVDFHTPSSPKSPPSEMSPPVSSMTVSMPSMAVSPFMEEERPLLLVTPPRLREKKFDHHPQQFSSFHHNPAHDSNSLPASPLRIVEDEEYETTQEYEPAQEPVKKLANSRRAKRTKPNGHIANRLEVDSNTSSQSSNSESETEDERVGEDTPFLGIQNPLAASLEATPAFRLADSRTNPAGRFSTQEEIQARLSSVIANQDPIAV

In the case of `O=C1OCC=C[C@H]2OC34C=CCN(CCN5CCOCC5)C(=O)[C@H]3N(CCO)C(=O)[C@@H]4[C@@H]12` (stereo not given in full), the composite z-score in assay [1] is -0.341; in assay [2], -0.483; in assay [3], -0.0985; in assay [4], -0.659; in assay [5], -0.273; in [6] it was 0.605. For the same compound, the composite z-score in assay [7] is 0.242; in assay [9], -0.218; in assay [10] it was -0.412; in assay [11], 1.15; in [15], 0.431; in [17] it was -0.417. Moreover, the composite z-score in assay [18] was 0.928; in [19], 0.534; in [20], -0.139. Moreover, the z-score is 1.02 (inactive) in [8]; -0.674 (inactive) in assay [12]; -0.537 (inactive) in [13]; -0.12 (inactive) in assay [14]; -0.653 (inactive) in assay [16].
On to `COCCCNC(=O)[C@@]1(Cc2ccccc2)N=C(c2ccc(OCCCO)cc2)O[C@H]1c1ccccc1CN=[N+]=[N-]`, for which the composite z-score in assay [1] is 0.988; in assay [2], 1.35; in assay [3], 0.0762; in [4] it was 0.806; in assay [5] it was 1.25; in [6], 1.74. In addition, the composite z-score in assay [7] was 1.11; in [9], 1.54; in assay [10], -0.194; in assay [11], 1.56; in assay [15], 3.16; in assay [17] it was 0.277. Moreover, the composite z-score came out at 0.445 in assay [18], 1.05 in [19] and 0.163 in assay [20]. In addition, the z-score is -0.989 (inactive) in assay [8]; -0.201 (inactive) in assay [12]; 0.351 (inactive) in assay [13]; 0.463 (inactive) in [14]; 1.06 (inactive) in assay [16].
In the case of `[N-]=[N+]=Nc1ccccc1C[C@]1(C(=O)N2CCCCC2)COC(c2ccc(OCCCO)cc2)=N1`, the composite z-score was -0.11 in [1]; 0.0405 in [2]; 0.0605 in assay [3]; 0.87 in assay [4]; 0.708 in assay [5]; 1.64 in assay [6]. Further, the composite z-score was 0.995 in [7]; 0.755 in assay [9]; -0.353 in assay [10]; 1.54 in assay [11]; 3.18 in assay [15]; -0.0631 in assay [17]. For the same compound, the composite z-score in assay [18] is 0.753; in [19], 1.08; in assay [20], -0.0828. Besides, the z-score is -2.42 (inactive) in [8]; 1.73 (inactive) in [12]; -1.72 (inactive) in assay [13]; 32.7 (active) in [14]; 1.75 (inactive) in assay [16].
As for `C=CCNC(=O)[C@@H]1[C@H]2C(=O)O[C@H](c3ccccc3)[C@H](c3ccccc3)N2[C@H](c2ccc(OCCO)cc2)[C@@]12C(=O)N(C(=O)OCCOC)c1ccc(C#CCC(C(=O)OC)C(=O)OC)cc12`, the composite z-score in assay [1] is -0.426; in [2], 1.25; in [3], 0.0408; in assay [4], 1.05; in [5], 1.1; in [6], 1.48. In addition, the composite z-score was found to be 1.12 in [7]; 0.88 in assay [9]; 0.386 in assay [10]; 1.54 in assay [11]; 2.39 in assay [15]; 0.0398 in assay [17]. Also, the composite z-score in assay [18] was found to be 1.18; in assay [19], 1.03; in assay [20], 0.23. The z-score in [8] is 1.26 (inactive); in [12], 1.05 (inactive); in assay [13] it was 0.552 (inactive); in [14] it was 5.79 (inactive); in assay [16] it was -0.0236 (inactive).
Consider `COc1ccc(C(O)C2C=CC3C(=O)N(C)C(=O)C3N2N(c2ccccc2)c2ccccc2)c2ccccc12` (stereo not given), for which the composite z-score was found to be 0.249 in [1]; 0.643 in assay [2]; 0.0346 in assay [3]; 0.412 in assay [4]; 0.295 in [5]; 0.85 in assay [6]. Besides, the composite z-score was 0.894 in assay [7]; 0.284 in [9]; 0.576 in [10]; 0.474 in assay [11]; -0.124 in assay [15]; 0.242 in assay [17]. Also, the composite z-score is 0.575 in assay [18], 0.563 in assay [19] and -0.0283 in [20]. In addition, the z-score in assay [8] is -0.14 (inactive); in [12] it was 0.388 (inactive); in assay [13], 0.954 (inactive); in assay [14], 0.375 (inactive); in assay [16] it was -1.27 (inactive).
